# Experimental data taken from PubChem BioAssay (NCATS).
# Values joined by “and” are separate entries in the source; they are usually repeats but may differ in a detail not shown here. Identical values can stand only once. Inconclusive results are not listed. Where a call stands in place of a potency, no number is given. Active and inactive are the calls of the source. Unless noted, calls follow the shape of the full dose curve.
# How the values were obtained:
# [1] = molecular target: Glucocorticoid receptor (Homo sapiens) (UniProt P04150); experiment: qHTS assay for small molecule antagonists of glucocorticoid receptor signaling (AID 588533; active = well fitted inhibition curve with a large enough effect in the signal ratio, with a control signal flat, not every such curve was filed as active; the % refers to the signal ratio;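 also: cells stimulated with 2 nM dexamethasone as agonist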)
# Glucocorticoid receptor (Homo sapiens), sequence (P04150 whole entry, looked up): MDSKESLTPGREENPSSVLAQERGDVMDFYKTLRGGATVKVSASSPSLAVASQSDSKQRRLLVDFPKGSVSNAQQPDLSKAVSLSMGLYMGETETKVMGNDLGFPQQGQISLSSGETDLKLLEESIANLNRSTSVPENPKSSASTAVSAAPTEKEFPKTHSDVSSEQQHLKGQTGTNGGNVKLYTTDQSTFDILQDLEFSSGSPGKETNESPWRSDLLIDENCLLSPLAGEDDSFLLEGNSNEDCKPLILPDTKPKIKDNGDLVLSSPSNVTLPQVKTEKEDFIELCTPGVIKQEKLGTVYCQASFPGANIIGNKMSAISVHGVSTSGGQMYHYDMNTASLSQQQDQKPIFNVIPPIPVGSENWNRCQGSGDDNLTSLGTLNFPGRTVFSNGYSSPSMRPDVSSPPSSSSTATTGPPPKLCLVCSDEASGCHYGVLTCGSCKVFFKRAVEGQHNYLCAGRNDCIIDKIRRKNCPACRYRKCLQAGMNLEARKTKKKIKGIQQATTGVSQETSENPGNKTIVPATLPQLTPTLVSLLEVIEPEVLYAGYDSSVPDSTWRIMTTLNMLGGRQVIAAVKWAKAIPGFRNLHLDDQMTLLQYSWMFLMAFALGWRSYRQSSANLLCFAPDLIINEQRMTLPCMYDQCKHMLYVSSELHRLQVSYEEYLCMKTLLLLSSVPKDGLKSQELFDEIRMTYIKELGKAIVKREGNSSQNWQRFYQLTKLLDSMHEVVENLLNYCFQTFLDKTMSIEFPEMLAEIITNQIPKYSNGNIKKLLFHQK
# How it was run: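 Antagonist-mode qHTS: compound titrations added to GRE-bla HeLa cells, then dexamethasone 2 nM final; 18 h, 37 C. CCF4 FRET fluorescence normalized to dexamethasone and DMSO; IC50 from Hill fit.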
# [2] = qHTS assay for small molecule antagonists of peroxisome proliferator-activated receptor delta signaling (AID 588535; active = well fitted inhibition curve with a large enough effect in the signal ratio, with a control signal flat, not every such curve was filed as active; the % refers to the signal ratio;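 as to max response: cells co-treated with a PPAR-delta agonist as stimulator during compound exposure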); settings: HEK293T PPARd-UAS-bla, beta-lactamase FRET ratio, 18 h; 460 nm channel
# How it was run: (§1)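 Inhibition of PPAR-delta response element-driven beta-lactamase expression is measured in HEK293T cells exposed to a compound titration series for 18 hrs at 37 C. Half-maximal inhibition comes from Hill equation fitting.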
# [3] = molecular target: Peroxisome proliferator-activated receptor delta (Homo sapiens) (UniProt Q03181); experiment: as above
# Peroxisome proliferator-activated receptor delta (Homo sapiens), sequence (Q03181 whole entry, looked up): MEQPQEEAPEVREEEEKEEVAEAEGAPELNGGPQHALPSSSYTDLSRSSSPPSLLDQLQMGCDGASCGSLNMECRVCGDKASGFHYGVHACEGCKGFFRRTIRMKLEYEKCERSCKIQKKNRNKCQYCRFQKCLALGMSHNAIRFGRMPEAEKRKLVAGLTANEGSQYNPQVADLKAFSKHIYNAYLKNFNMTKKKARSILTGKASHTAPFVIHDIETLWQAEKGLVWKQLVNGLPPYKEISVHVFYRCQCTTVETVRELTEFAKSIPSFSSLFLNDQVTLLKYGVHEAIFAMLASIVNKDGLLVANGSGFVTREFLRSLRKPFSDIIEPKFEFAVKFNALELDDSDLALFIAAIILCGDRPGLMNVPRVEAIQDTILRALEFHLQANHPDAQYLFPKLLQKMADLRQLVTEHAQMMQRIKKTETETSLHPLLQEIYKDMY
# How it was run: as §1
# [4] = molecular target: Peroxisome proliferator-activated receptor gamma (Homo sapiens) (UniProt P37231); experiment: qHTS assay for small molecule agonists of peroxisome proliferator-activated receptor gamma signaling (AID 588536; active = well fitted curve in the direction sought with a large enough effect in the signal ratio, with a control signal flat, not every such curve was filed as active; the % refers to the signal ratio)
# Peroxisome proliferator-activated receptor gamma (Homo sapiens), sequence (P37231 whole entry, looked up): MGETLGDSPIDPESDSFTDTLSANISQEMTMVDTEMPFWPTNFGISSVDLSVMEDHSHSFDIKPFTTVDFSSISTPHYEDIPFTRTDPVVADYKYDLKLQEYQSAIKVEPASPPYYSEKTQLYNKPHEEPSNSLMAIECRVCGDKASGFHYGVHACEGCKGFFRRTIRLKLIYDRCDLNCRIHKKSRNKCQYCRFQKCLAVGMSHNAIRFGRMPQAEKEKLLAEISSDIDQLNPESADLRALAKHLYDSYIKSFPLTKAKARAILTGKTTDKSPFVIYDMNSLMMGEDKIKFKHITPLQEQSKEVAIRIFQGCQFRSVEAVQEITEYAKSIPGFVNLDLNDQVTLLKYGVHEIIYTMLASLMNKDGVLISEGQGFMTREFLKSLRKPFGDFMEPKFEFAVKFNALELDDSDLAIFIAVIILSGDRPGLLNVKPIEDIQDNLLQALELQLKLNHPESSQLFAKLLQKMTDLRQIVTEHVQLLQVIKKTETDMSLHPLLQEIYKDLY
# How it was run: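 This is an agonist-mode beta-lactamase reporter assay in HEK293 PPAR-gamma-UAS-bla cells with 1% charcoal/dextran FBS. Compound titrations ran 16 h at 37 C before CCF4 detection. EC50 and efficacy are Hill fits scaled to 2 uM rosiglitazone (100%) and DMSO basal.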
# [5] = molecular target: Peroxisome proliferator-activated receptor gamma (Homo sapiens) (UniProt P37231); experiment: qHTS assay for small molecule antagonists of peroxisome proliferator-activated receptor gamma signaling (AID 588537; active = well fitted inhibition curve with a large enough effect in the signal ratio, with a control signal flat, not every such curve was filed as active; the % refers to the signal ratio;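 also: reporter cells co-stimulated with 50 nM rosiglitazone agonist during compound treatment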)
# How it was run: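 Compounds are tested as concentration series for inhibition of rosiglitazone-driven (50 nM) reporter expression in GeneBLAzer PPAR-gamma-UAS-bla HEK293 cells. After 16 h at 37 C, CCF4 substrate is added for 2 h at room temperature and blue/green fluorescence is measured.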
# [6] = molecular target: Vitamin D3 receptor (Homo sapiens) (UniProt P11473); experiment: qHTS assay for small molecule antagonists of vitamin D receptor signaling (AID 588541);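 also: receptor activated by calcitriol during compound treatment; series mostly up to about 77 µM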
# Vitamin D3 receptor (Homo sapiens), sequence (P11473 whole entry, looked up): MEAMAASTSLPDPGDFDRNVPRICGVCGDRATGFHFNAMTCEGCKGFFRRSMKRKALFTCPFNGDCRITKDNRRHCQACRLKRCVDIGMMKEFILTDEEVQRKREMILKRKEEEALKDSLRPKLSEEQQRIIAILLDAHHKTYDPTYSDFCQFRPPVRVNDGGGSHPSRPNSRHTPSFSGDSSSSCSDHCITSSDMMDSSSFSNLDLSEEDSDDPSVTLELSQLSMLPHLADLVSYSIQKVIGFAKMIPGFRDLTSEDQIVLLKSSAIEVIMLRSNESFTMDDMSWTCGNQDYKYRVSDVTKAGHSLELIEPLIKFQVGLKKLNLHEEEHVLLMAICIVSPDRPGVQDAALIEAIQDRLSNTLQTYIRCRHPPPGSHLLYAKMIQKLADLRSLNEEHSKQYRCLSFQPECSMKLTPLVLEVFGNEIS
# How it was run: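 VDR-UAS-bla HEK293T cells (2000/well, 2% charcoal-stripped FBS) were treated with titrated compounds plus 1-alpha,25-dihydroxyvitamin D3 (50 nM or 3 nM final) for 16 h at 37 C. CCF4 beta-lactamase fluorescence was read; Hill fits gave IC50.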
# [7] = molecular target: Vitamin D3 receptor (Homo sapiens) (UniProt P11473); experiment: qHTS assay for small molecule agonists of vitamin D receptor signaling (AID 588543)
# How it was run: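 β-lactamase reporter, VDR-UAS-bla HEK293T, agonist mode. Cells plated 5 h at 37 °C, compound titration 16 h at 37 °C, CCF4 dye 2 h RT, ratio 460/530 nm. Hill fit → EC50, efficacy vs 50 nM 1α,25-(OH)2D3.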
# [8] = qHTS assay for small molecule agonists of retinoid X receptor alpha signaling (AID 588544); settings: HEK293T RXRa-UAS-bla, beta-lactamase reporter, 18 h; 530 nm emission
# [9] = molecular target: Retinoic acid receptor RXR-alpha (Homo sapiens) (UniProt P19793); experiment: as above
# Retinoic acid receptor RXR-alpha (Homo sapiens), sequence (P19793 whole entry, looked up): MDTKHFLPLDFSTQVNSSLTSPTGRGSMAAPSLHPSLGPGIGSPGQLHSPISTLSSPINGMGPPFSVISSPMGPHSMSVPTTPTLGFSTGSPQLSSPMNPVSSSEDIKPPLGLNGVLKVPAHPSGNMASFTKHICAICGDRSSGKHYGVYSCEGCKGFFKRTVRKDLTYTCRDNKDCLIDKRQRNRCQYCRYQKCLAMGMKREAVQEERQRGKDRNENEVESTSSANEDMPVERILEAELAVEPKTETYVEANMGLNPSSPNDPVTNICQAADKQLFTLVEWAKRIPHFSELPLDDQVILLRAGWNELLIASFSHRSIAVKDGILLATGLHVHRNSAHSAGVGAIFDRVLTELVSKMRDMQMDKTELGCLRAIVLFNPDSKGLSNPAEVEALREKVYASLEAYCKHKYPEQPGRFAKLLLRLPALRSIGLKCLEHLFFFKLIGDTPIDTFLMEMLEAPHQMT
# [10] = molecular target: Thyroid hormone receptor beta (Homo sapiens) (UniProt P10828); experiment: qHTS assay for small molecule agonists of thyroid hormone receptor beta signaling (AID 588545)
# Thyroid hormone receptor beta (Homo sapiens), sequence (P10828 whole entry, looked up): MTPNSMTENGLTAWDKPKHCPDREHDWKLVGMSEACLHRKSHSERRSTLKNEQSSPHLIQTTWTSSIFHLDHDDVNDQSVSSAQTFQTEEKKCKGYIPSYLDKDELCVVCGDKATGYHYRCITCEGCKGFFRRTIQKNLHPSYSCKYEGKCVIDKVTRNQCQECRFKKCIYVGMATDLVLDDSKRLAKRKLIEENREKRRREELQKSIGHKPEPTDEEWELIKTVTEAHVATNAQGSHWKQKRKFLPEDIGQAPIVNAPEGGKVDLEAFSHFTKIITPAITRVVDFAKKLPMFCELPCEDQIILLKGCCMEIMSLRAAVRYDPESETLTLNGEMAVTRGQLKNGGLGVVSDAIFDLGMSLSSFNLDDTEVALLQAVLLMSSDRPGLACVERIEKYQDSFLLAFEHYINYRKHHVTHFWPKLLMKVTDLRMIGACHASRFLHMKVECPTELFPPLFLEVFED
# How it was run: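 Agonist activity was read as beta-lactamase CCF4 fluorescence (405 ex, 460/530 em), scaled between DMSO (0%) and 10 nM T3 (100%), then Hill-fitted for EC50 and efficacy. HEK 293 TR-UAS-bla cells in 2% charcoal/dextran FBS medium were exposed 18 h at 37 C.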
# [11] = qHTS assay for small molecule antagonists of retinoid X receptor alpha signaling (AID 588546; active = well fitted inhibition curve with a large enough effect in the signal ratio, with a control signal flat, not every such curve was filed as active; the % refers to the signal ratio;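 also: cells stimulated with 9-cis-retinoic acid as agonist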); settings: HEK293T RXRa-UAS-bla, beta-lactamase ratio, antagonist mode; measured here: W530 green channel, cytotoxicity proxy
# How it was run: (§2)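 Beta-lactamase reporter inhibition, read as CCF4 fluorescence ratio (ex 405, em 460/530 nm) after 2 h at RT. HEK293T UAS-bla cells, 2500/well, were stimulated with 9-cis-RA at 500 or 100 nM final alongside test compound for 18 h at 37 C.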
# [12] = molecular target: Retinoic acid receptor RXR-alpha (Homo sapiens) (UniProt P19793); experiment: as above; settings: HEK293T RXRa-UAS-bla, beta-lactamase ratio, antagonist mode
# How it was run: as §2
# [13] = molecular target: Thyroid hormone receptor beta (Homo sapiens) (UniProt P10828); experiment: qHTS assay for small molecule antagonists of thyroid hormone receptor beta signaling (AID 588547; active = well fitted inhibition curve with a large enough effect in the signal ratio, with a control signal flat, not every such curve was filed as active; the % refers to the signal ratio;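 also: cells stimulated with 0.4 nM T3 agonist during compound exposure; series mostly up to about 77 µM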); settings: TR-UAS-bla HEK293, beta-lactamase ratio, antagonist mode, 18 h
# How it was run: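 TR-UAS-bla GripTite HEK293 cells in 2% charcoal/dextran FBS medium were preincubated 4 h at 37 C, given compound (0.59 nM to 92 uM) plus 0.4 nM T3 (final) for 18 h, then CCF4 for 2 h at RT; Hill fit gave IC50.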
# [14] = molecular target: Voltage-gated inwardly rectifying potassium channel KCNH2 (Homo sapiens) (UniProt Q12809); experiment: qHTS Assay for Small Molecule Inhibitors of the Human hERG Channel Activity (AID 588834; active = well fitted inhibition curve with a large enough effect;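 also: lower thallium flux fluorescence means stronger hERG block; nearly all actives have a fitted effect of over 50% in size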; also: potency is read from the fitted curve at half-maximal effect)
# Voltage-gated inwardly rectifying potassium channel KCNH2 (Homo sapiens), sequence (Q12809 whole entry, looked up): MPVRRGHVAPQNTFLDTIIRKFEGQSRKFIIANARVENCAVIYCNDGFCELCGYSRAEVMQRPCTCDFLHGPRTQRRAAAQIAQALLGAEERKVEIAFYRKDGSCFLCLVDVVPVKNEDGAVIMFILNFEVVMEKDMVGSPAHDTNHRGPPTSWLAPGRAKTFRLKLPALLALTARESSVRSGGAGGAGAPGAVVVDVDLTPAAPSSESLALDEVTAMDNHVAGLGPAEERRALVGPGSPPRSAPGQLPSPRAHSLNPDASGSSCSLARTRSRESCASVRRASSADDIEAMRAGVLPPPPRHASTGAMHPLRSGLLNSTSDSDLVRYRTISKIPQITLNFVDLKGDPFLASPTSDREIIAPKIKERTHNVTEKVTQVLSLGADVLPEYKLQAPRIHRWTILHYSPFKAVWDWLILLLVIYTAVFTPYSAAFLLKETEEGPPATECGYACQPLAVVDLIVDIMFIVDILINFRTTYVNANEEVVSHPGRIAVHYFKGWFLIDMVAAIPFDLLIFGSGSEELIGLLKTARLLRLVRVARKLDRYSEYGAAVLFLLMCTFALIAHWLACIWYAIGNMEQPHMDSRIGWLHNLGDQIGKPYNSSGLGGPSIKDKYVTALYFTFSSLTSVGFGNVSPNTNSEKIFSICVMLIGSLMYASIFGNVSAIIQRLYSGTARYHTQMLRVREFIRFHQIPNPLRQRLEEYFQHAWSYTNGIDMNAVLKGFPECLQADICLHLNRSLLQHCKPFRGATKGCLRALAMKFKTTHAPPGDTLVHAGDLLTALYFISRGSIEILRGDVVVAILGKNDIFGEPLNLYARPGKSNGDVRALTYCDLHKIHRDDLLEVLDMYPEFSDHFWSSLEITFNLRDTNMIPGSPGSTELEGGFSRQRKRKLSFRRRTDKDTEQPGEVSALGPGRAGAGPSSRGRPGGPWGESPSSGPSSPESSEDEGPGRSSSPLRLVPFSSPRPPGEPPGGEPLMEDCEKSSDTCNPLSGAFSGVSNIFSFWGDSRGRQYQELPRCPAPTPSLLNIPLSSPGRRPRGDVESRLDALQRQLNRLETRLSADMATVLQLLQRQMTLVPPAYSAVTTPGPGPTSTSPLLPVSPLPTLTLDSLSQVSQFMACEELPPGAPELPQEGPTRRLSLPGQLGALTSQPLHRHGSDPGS
# How it was run: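 Thallium-flux (FluxOR) read-out on FDSS: fluorescence read 10 s before and 2 min after stimulation buffer. hERG-BacMam-transduced U2OS cells, compound exposure about 10 min. AC50 by standard Hill equation.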
# [15] = qHTS assay for small molecule activators of the p53 signaling pathway (AID 651743; active = well fitted activation curve with a large enough effect in the signal ratio, not every such curve was filed as active; the % refers to the signal ratio; also: series mostly up to about 92 µM); settings: HCT-116 p53RE-bla, beta-lactamase FRET ratio, 16 h; stronger effect = higher value
# How it was run: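 Agonist-mode quantitative HTS in HCT-116 cells carrying a p53-response-element beta-lactamase reporter; 16 h compound treatment at 37 C, then FRET substrate loading for 2 h at room temperature and fluorescence read.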
# [16] = qHTS assay for small molecule activators of the nuclear factor-kappa B (NF-kB) signaling pathway (AID 651749; active = well fitted activation curve with a large enough effect in the signal ratio; the % refers to the signal ratio; also: series mostly up to about 77 µM); settings: NF-kB-bla ME-180 cells, beta-lactamase FRET ratio, 16 h; stronger effect = higher value
# How it was run: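 Human ME-180 cervical cells with an NF-kB-bla construct; compounds added via 23 nL pin transfer, DMSO as vehicle; incubation 16 hr. Reporter activity measured by FRET disruption.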
# [17] = qHTS assay for small molecule disruptors of the mitochondrial membrane potential - 1 hr assay (AID 651754); also: nearly all actives have a fitted effect of over 35% in size; also: potency is read from the fitted curve at half-maximal effect
# How it was run: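 Loss of mitochondrial potential shifts the cationic dye from red mitochondrial aggregates to green cytoplasmic monomers. Cells (HepG2) are treated with compound for 1 hr before a 30 min dye incubation at 37C.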
# [18] = molecular target: Glucocorticoid receptor (Homo sapiens) (UniProt P04150); experiment: qHTS assay for small molecule agonists of glucocorticoid receptor signaling (AID 588532; active = well fitted curve in the direction sought with a large enough effect in the signal ratio, with a control signal flat; the % refers to the signal ratio); settings: HeLa MMTV-bla, beta-lactamase ratio, agonist, 18 h; stronger effect = higher value; percent of dexamethasone control, DMSO zero
# How it was run: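 Stimulation of a glucocorticoid response element-driven beta-lactamase gene was measured in HeLa cells. Responses were scaled between DMSO basal and 0.1 uM dexamethasone, then fitted for half-maximal stimulation.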
# [19] = qHTS assay for small molecule agonists of the antioxidant response element (ARE) signaling pathway (AID 651741; active = well fitted activation curve with a large enough effect in the signal ratio; the % refers to the signal ratio; also: potency is read from the fitted curve at half-maximal effect)
# How it was run: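 Reporter: beta-lactamase under ARE, stably in HepG2. Exposure: 16 h, 37 C, compounds delivered in DMSO by pin tool after 5 h cell preincubation. Readout: FRET substrate fluorescence after 2 h at RT.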
SMILES,outcome [1],max response [2],Potency [3],outcome [4],outcome [5],outcome [6],outcome [7],max response [8],outcome [9],outcome [10],max response [11],max response [12],activity change % (negative = inhibition) [13],Potency [14],activation [15],activation [16],Potency [17],activation [18],Potency [19]
ON=C1CCCCC1,inactive,-2.32%,inactive,inactive,inactive,inactive,inactive,-11.2%,inactive,inactive,5.82%,4.41% (inactive),8.44% (inactive),inactive,-1.24% (inactive),-0.0489% (inactive),inactive,–,–
C/C(C=O)=C/c1ccccc1,inactive,-13.6%,inactive,inactive,inactive,inactive,inactive,-15.6%,inactive,inactive,2.35%,-7.56% (inactive),-5.38% (inactive),inactive,–,-1.45% (inactive),–,–,–
CC(=O)C1(C)CC2=C(CCCC2(C)C)CC1C (centres undefined),–,12.6%,inactive,inactive,–,inactive,inactive,-9.8%,inactive,–,-2.18%,25.5% (inactive),-1.03% (inactive),15.8 µM (active),-2.14% (inactive),–,–,-5.53% (inactive),inactive
COc1ccc(N)c(OC)c1,–,–,–,inactive,inactive,inactive,inactive,-3.88%,inactive,inactive,-0.758%,-1.72% (inactive),-1.14% (inactive),inactive,1.84% (inactive),–,37.6 µM (active),4.84% (inactive),–
O=C(O)c1cc(Cl)cc(Cl)c1,–,29.5%,–,inactive,inactive,–,–,-6.8%,inactive,–,-0.682%,11.3% (inactive),6.89% (inactive),inactive,1.56% (inactive),–,–,-5.57% (inactive),–
Cc1ccc2nc(-c3ccc(N)cc3)sc2c1S(=O)(=O)O,–,–,–,–,inactive,inactive,–,–,–,–,-1.52%,30.6% (inactive),–,inactive,18.6% (inactive),–,–,22.8% (inactive),42.2 µM (active)
Cc1ccccc1C(=O)O,–,–,–,inactive,–,inactive,inactive,-19.5%,inactive,–,-2.02%,37.3% (inactive),-4.62% (inactive),inactive,–,-1.6% (inactive),inactive,-5.56% (inactive),inactive
C[C@@H]1CC2(OC[C@]3(C)O[C@H]23)O[C@H]2C[C@@]3(C)[C@@H]4CC[C@H]5C(C)(C)C(O[C@@H]6OC[C@@H](O)[C@H](O)[C@H]6O)CC[C@@]56C[C@@]46CC[C@]3(C)[C@@H]12 (some centres undefined),–,–,–,–,–,–,–,–,–,inactive,–,–,4.18% (inactive),inactive,-7.18% (inactive),-1.67% (inactive),inactive,-8.99% (inactive),–
CCC(C)O (centres undefined),inactive,-23.2%,inactive,–,–,inactive,inactive,-20.4%,inactive,inactive,2.22%,4.59% (inactive),-7.82% (inactive),inactive,-1.8% (inactive),–,inactive,–,inactive
CC(=O)c1cc(C)oc1C,inactive,-4.12%,inactive,inactive,–,–,inactive,-2.61%,inactive,inactive,4.07%,0.525% (inactive),-4.91% (inactive),inactive,-2.3% (inactive),-0.373% (inactive),inactive,–,inactive
NS(=O)(=O)O,inactive,-9.24%,inactive,inactive,inactive,inactive,inactive,0.843%,inactive,inactive,1.78%,–,-4.41% (inactive),inactive,-0.9% (inactive),–,inactive,–,inactive
C=C(C)C1CC=C(C)C(OC(C)=O)C1 (centres undefined),inactive,6.72%,inactive,inactive,inactive,–,inactive,-3.57%,inactive,inactive,-6.8%,1.02% (inactive),–,inactive,1.6% (inactive),–,inactive,–,–
O=Cc1ccc(C(=O)O)cc1,–,–,–,inactive,–,–,–,15.4%,inactive,inactive,-11.2%,34.5% (inactive),7.45% (inactive),inactive,-2.17% (inactive),–,inactive,3.49% (inactive),–
O=C1OC(=O)c2c(Br)c(Br)c(Br)c(Br)c21,inactive,19.7% and -28%,inactive,inactive,inactive,inactive,inactive,-2.51% and -8.84%,inactive,inactive,-0.218% and -8.01%,6.1% (inactive) and -5.43% (inactive),7.07% (inactive) and -6.85% (inactive),inactive,–,0.149% (inactive) and 3.05% (inactive),inactive,–,–
CCCCOCCOCCSC#N,inactive,34.7%,inactive,inactive,–,inactive,inactive,3.38%,inactive,–,-3.14%,5.89% (inactive),–,inactive,-1.56% (inactive),0.862% (inactive),inactive,–,inactive
CCCOCC(C)OCC(C)O (centres undefined),inactive,-11.5%,inactive,inactive,–,inactive,inactive,-0.324%,inactive,inactive,-4.87%,13.7% (inactive),6.45% (inactive),inactive,-5.61% (inactive),-1.44% (inactive),inactive,–,inactive
